{"source": "PubChem BioAssay AID492997", "about": "(Johns Hopkins Ion Channel Center, 2010)", "note": "Hit rate of the full screen: of about 4,900 compounds, about 2,000 (41%) were called active.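 The calls were made as follows: active = thallium signal drop beyond 5 SD of the untreated control mean, on both duplicate plates; inactive = the rest.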 The set was probably picked from earlier hits. The list is a sample of the results.", "data": [{"test": "thallium flux in non-induced HEK293 cells, confirmation, counter-screen for KCNK9 inhibitor project, cell-based, second counter screen, non-induced KCNK9-HEK293 (AID 492997);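 as to inhibition: plate controls were buffer only IC0 wells for no effect and SID17386958 at its maximal inhibitory level for full effect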", "details": "non-induced KCNK9-HEK293, FluxOR thallium flux, at 10 µM; hits give high values", "values": [{"smiles": "Cc1ccc(Cn2ccc(NC(=O)c3cc(C(C)C)on3)n2)cc1", "inhibition": "inactive"}, {"smiles": "O=C(N/N=C/c1ccccn1)c1cccc(NC(=O)c2ccc(Cl)cc2)c1", "inhibition": "22.5% (active)"}, {"smiles": "CC1CCN(C(=O)c2ccc(CSc3ccc(Cl)cc3)cc2)CC1", "inhibition": "36% (active)"}, {"smiles": "CCOC(=O)N/N=C/c1cn(Cc2ccccc2Cl)c2ccccc12", "inhibition": "25.5% (active)"}, {"smiles": "CCCCN(Cc1ccccc1)C(=O)C1CCN(Cc2sccc2C)CC1", "inhibition": "inactive"}, {"smiles": "O=C(NC(=S)Nc1ccccc1C(=O)O)c1ccc(-c2ccc(Br)cc2)o1", "inhibition": "inactive"}, {"smiles": "CC1CCN(C(=S)c2ccc(-c3ccc(Cl)cc3Cl)o2)CC1", "inhibition": "inactive"}, {"smiles": "COc1ccc(C(=O)NN2C(=O)C3C(c4ccccc4)C=CC(c4ccccc4)C3C2=O)cc1", "note": "(stereo not drawn)", "inhibition": "inactive"}, {"smiles": "COc1cccc2cc(C(C)N(CCCN3CCOCC3)C(=O)Nc3ccc(Cl)cc3)oc12", "note": "(stereo not drawn)", "inhibition": "28.5% (active)"}, {"smiles": "Cc1ncoc1C(=O)N1CCCC(C(=O)c2ccc3c4c(cccc24)CC3)C1", "note": "(stereo not drawn)", "inhibition": "inactive"}, {"smiles": "CCOC(=O)[C@@H]1[C@H]2COc3ccc(Br)cc3[C@H]2N2C(=O)N(c3ccc(Cl)cc3)C(=O)[C@@]12C", "inhibition": "36% (active)"}, {"smiles": "CC(C)(C)NC(=O)NC(=O)CN1CCC(Cc2ccccc2)CC1", "inhibition": "inactive"}, {"smiles": "COc1cc(Cl)c(S(=O)(=O)N2CCN(Cc3ccc4c(c3)OCO4)CC2)cc1Cl", "inhibition": "inactive"}, {"smiles": "Cc1onc(-c2ccc(Cl)cc2)c1-c1ccnn1S(=O)(=O)c1ccc(Cl)cc1", "inhibition": "46.5% (active)"}, {"smiles": "Cc1ccc(CN(N=Nc2nonc2N)c2nonc2N)c(C)c1", "inhibition": "43.5% (active)"}, {"smiles": "Cc1ccc(C(=O)c2c(NC(=O)c3ccccc3)sc(C)c2C)cc1", "inhibition": "inactive"}, {"smiles": "O=C(COC(=O)c1c2c(nc3ccccc13)CCCC2)c1ccc(Br)s1", "inhibition": "22.5% (active)"}, {"smiles": "Cc1ccc(OCc2cc(C(=O)N(C)CCc3ccccc3)no2)cc1C", "inhibition": "inactive"}, {"smiles": "Cc1ccc(NC2CCCN(C(=O)CCC3(C)CC3)C2)cc1C", "note": "(stereo not drawn)", "inhibition": "inactive"}, {"smiles": "COc1cccc(COc2ccc(N(C)S(=O)(=O)c3ccccc3)cc2)c1", "inhibition": "49.5% (active)"}, {"smiles": "CC1(C)CC(=O)CC2(C1)NCC(c1ccccc1Cl)c1c2[nH]c2ccccc12", "note": "(stereo not drawn)", "inhibition": "33% (active)"}, {"smiles": "O=[N+]([O-])c1ccc(N2CCN(CC(O)COc3ccccc3)CC2)cc1", "note": "(stereo not drawn)", "inhibition": "inactive"}, {"smiles": "CCC1(C)Cc2c(sc3[nH]c(=S)n(Cc4ccccc4)c(=O)c23)CO1", "note": "(stereo not drawn)", "inhibition": "inactive"}, {"smiles": "Cc1csc(Nc2ccc(Cl)cc2)[n+]1-c1ccc(Cl)cc1", "inhibition": "inactive"}, {"smiles": "Cc1ccc(SCC(=O)c2cc(C)c(OC(=S)N(C)C)c(C)c2)cc1", "inhibition": "34% (active)"}, {"smiles": "CCCCCC(O)c1cccc(OCc2ccc3ccccc3n2)c1", "note": "(stereo not drawn)", "inhibition": "38.5% (active)"}, {"smiles": "CCN(CC)C(=O)CC1(c2ccccc2OC)CCOC(C(C)C)C1", "note": "(stereo not drawn)", "inhibition": "38% (active)"}, {"smiles": "O=C(CSCc1ccc(Br)cc1)Nc1ccc(S(=O)(=O)N2CCCCCC2)cc1", "inhibition": "inactive"}, {"smiles": "O=C(Nc1ccc(Br)c2cccnc12)c1ccc(Cn2cc([N+](=O)[O-])cn2)o1", "inhibition": "31% (active)"}, {"smiles": "C[C@@]12C(=O)N(c3cccc(Br)c3)C(=O)N1[C@H](c1ccc(Cl)cc1)[C@@H]1C(=O)N(C3CCCCC3)C(=O)[C@@H]12", "inhibition": "inactive"}, {"smiles": "O=S(=O)(Nc1cccc(Oc2ccc(Cl)cc2)n1)c1ccc(F)cc1", "inhibition": "inactive"}, {"smiles": "COc1ccccc1N1CCN(c2ncnc3sc(C)c(-c4ccccc4)c23)CC1", "inhibition": "inactive"}, {"smiles": "COc1ccc(OC)c(-c2csc(-c3cccs3)n2)c1", "inhibition": "26.5% (active)"}, {"smiles": "O=C(C[C@H]1C(=O)N(c2ccc(F)c(F)c2)C[C@@H]1Cc1ccccc1)Nc1ccccc1", "inhibition": "37% (active)"}, {"smiles": "O=C(COC(=O)/C(=C/c1cccs1)c1cccs1)NCc1ccccc1Cl", "inhibition": "31% (active)"}, {"smiles": "O=C(Nc1ccc(S(=O)(=O)N2CCCCC2)cc1)C1CCN(C(=O)c2ccc(F)cc2)CC1", "inhibition": "inactive"}, {"smiles": "O=C(NCCCc1ccccc1)c1cc(COc2c(F)cccc2F)on1", "inhibition": "inactive"}, {"smiles": "O=C(NCc1ccccc1)C1=C[C@@H](C2CCCCC2)C[C@@H](OCc2ccc(CO)cc2)O1", "inhibition": "inactive"}, {"smiles": "C=CCc1cc(S(=O)(=O)c2ccc(O)c(CC=C)c2)ccc1O", "inhibition": "26% (active)"}, {"smiles": "Cc1cc(C=O)c(C)n1-c1ccc(NC2CCCCC2)c([N+](=O)[O-])c1", "inhibition": "55% (active)"}, {"smiles": "CCCSc1nc(NCc2ccco2)c2c3c(sc2n1)COC(C)(CC)C3", "note": "(stereo not drawn)", "inhibition": "38.5% (active)"}, {"smiles": "COc1ccc(-c2noc(CSc3ccc(C)cc3)n2)cc1", "inhibition": "inactive"}, {"smiles": "COc1ccc(C(=O)C2CCCN(C(=O)c3ccc(OC)o3)C2)c(C)c1", "note": "(stereo not drawn)", "inhibition": "inactive"}, {"smiles": "Fc1ccc(Cn2nnnc2C(c2cccs2)N2CCCCCC2)cc1", "note": "(stereo not drawn)", "inhibition": "30.5% (active)"}, {"smiles": "COc1ccc(C2CC(c3cccs3)=Nc3ccccc3S2)cc1OC", "note": "(stereo not drawn)", "inhibition": "33% (active)"}, {"smiles": "Cc1ccnc(N2CCN(C(=O)CSc3nc4ccccc4nc3N3CCCCC3)CC2)c1", "inhibition": "inactive"}, {"smiles": "Cc1cc(C)cc(NC(=O)CSCc2cnn(-c3ccccc3)c2-n2cccc2)c1", "inhibition": "inactive"}, {"smiles": "O=C1/C(=C/c2ccc(F)cc2)SC(=S)N1NS(=O)(=O)c1ccccc1", "inhibition": "inactive"}, {"smiles": "COc1ccc2c(c1)C(c1cccs1)=NNC(c1cccnc1)=N2", "inhibition": "24.5% (active)"}, {"smiles": "CC1(C)CC(N2CCN(C(c3ccccc3)c3ccccc3)CC2)=CC(=[N+]2CCCCC2)C1", "inhibition": "36% (active)"}, {"smiles": "CCCCCCCCn1c2c(c(=N)c3c1CCC3)CCCC2", "inhibition": "27% (active)"}, {"smiles": "CCOc1ccccc1NC(=O)C1CCCN(S(=O)(=O)c2ccccc2)C1", "note": "(stereo not drawn)", "inhibition": "inactive"}, {"smiles": "CC(C)N(C(=O)CSc1nc(COc2ccccc2)nc2ccccc12)C(C)C", "inhibition": "29.5% (active)"}, {"smiles": "COc1ccc(Nc2ncnc3sc(-c4ccccc4)cc23)c(OC)c1", "inhibition": "inactive"}, {"smiles": "CC(Oc1ccc2ccccc2c1)C(=O)NNC(=S)NC(=O)c1ccco1", "note": "(stereo not drawn)", "inhibition": "inactive"}, {"smiles": "Cc1ccc(OS(=O)(=O)c2ccc(-c3csc(C)n3)s2)c(C)c1", "inhibition": "inactive"}, {"smiles": "COc1cccc(NC(=S)N(CCc2c(C)[nH]c3ccccc23)Cc2ccco2)c1", "inhibition": "30% (active)"}, {"smiles": "CCOC(=O)N1CCN(C(=O)COc2ccc3oc4c(c3c2)CCCC4)CC1", "inhibition": "inactive"}, {"smiles": "Cc1ccc(C)c(NC(=S)NNC(=S)Nc2ccc(C(C)C)cc2)c1", "inhibition": "inactive"}, {"smiles": "COc1ccc(C(CCN(Cc2ccc(OC)c(OC)c2)C(=O)CCl)c2ccccc2)cc1", "note": "(stereo not drawn)", "inhibition": "inactive"}, {"smiles": "CSc1cccc(NC(=S)N(C(C)C)C(C)c2ccccn2)c1", "note": "(stereo not drawn)", "inhibition": "24.5% (active)"}, {"smiles": "COc1cccc(C(=O)NCCSc2ccc(Br)cc2)c1", "inhibition": "inactive"}, {"smiles": "CCOc1ccc2[nH]c(=O)c(CN(Cc3nnnn3CCc3ccccc3)CC3CCCO3)cc2c1", "note": "(stereo not drawn)", "inhibition": "inactive"}]}]}
